# Results reported in PubChem BioAssay AID565 (University of Pittsburgh Molecular Library Screening Center, 2006).
# The whole screen tested about 65,000 compounds, of which about 1,200 (1.8%) were called active. Many of the other results were omitted from the sample, so actives are more common in it than they were. Values without a mark were called inactive. No stated cut-off is given here; in the data, active means inhibition above about 50%; inactive means the rest.
# Target: Gag-Pol polyprotein (Human immunodeficiency virus type 1 group M subtype B (isolate HXB2)) (UniProt P04585)
# Assay: blockers of HIV-1 RNase H RNA/DNA cleavage – biochemical, fluorescence, primary screen (AID 565)
# Settings: RT-RNase H RNA/DNA duplex cleavage, at 10 µM, stronger effect = higher value
row,Structure (SMILES),inhibition
1,Cc1cc(C(F)(F)F)nn1-c1nc(-c2ccco2)cc(C(F)(F)F)n1,94.4% (active)
2,O=C1NC(c2ccncc2)Nc2sc3c(c21)CCCC3 (stereo not drawn),12.9%
3,CCOC(=O)N1CCN(CC(=O)c2c(C)[nH]c3ccccc23)CC1,-4.83%
4,CC(C)CCNC(=O)C1CCCN(S(=O)(=O)c2ccc(F)cc2)C1 (stereo not drawn),-4.63%
5,CCCCCCn1c(SCC(=O)c2ccccc2)nc2c1c(=O)[nH]c(=O)n2C,54.7% (active)
6,N#CCCn1cnc2ccccc21,-0.17%
7,Cc1nnc2sc(-c3ccco3)nn12,4.12%
8,COc1ccccc1NC(=O)CSc1nc2sc(C)c(C)c2c(=O)n1Cc1ccco1,9.92%
9,CCc1nc(Nc2ccc3nccnc3c2)c2oc3ccccc3c2n1,-0.27%
10,CCC(=O)N(Cc1cc2cc(OC)ccc2[nH]c1=O)c1ccccc1C,-2.05%
11,CCN1CCc2c(C#N)c(NCc3ccccc3)nc(NCCO)c2C1,10.1%
12,CC(=O)Nc1ccc(-c2nn3c(C)nnc3s2)cc1C,-4.83%
13,CC(C)(C)c1cc(C(=O)NCc2cccnc2)ccn1,3.16%
14,O=C(Nn1cc(C(=O)N2CCN(c3ccccc3F)CC2)c2ccccc2c1=O)c1cnccn1,-2.41%
15,Cn1c(CC(=O)Nc2ccccc2)nnc1SCC(=O)c1ccccc1,50.1% (active)
16,Cc1ccc2nc(NC3=NCN(CCc4ccccc4)CN3)nc(C)c2c1,11.4%
17,CCN(CC)P(=O)(/C(Cl)=C\Nc1c(C)n(C)n(-c2ccccc2)c1=O)N(CC)CC,-5.1%
18,COc1ccccc1CNC(=O)CCCn1c(=O)c2ccccc2n(CC(=O)NC2CCCC2)c1=O,-18.8%
19,COc1cc(C(=O)Nc2nccs2)cc(OC)c1OC,-12.7%
20,CSc1ccc(-c2c(C#N)c(N)nc3c2c(C)nn3-c2ccccc2)cc1,-4.17%
21,O=C(Cn1nnc(-c2ccccc2)n1)NCc1ccc2c(c1)OCO2,-23.7%
22,Cc1ccc(-n2c(N)c(C(=O)N3CCOCC3)sc2=S)c(C)c1,79.7% (active)
23,CSCCC(Nc1nc2ccccc2s1)C(=O)O (stereo not drawn),-3.78%
24,CCn1cc(NC(=O)Nc2ccc(OC)c(OC)c2)c(C(N)=O)n1,9.07%
25,CCCS(=O)(=O)N1CCCC(C(=O)NCCN2CCCCC2C)C1 (stereo not drawn),-24.4%

row,Structure (SMILES),inhibition
1,O=C(c1ccccc1-c1ccccc1)N1CCOCC1,4.44%
2,COc1ccc(-c2nc(CS(=O)CC(=O)NCc3ccccn3)c(C)o2)cc1 (stereo not drawn),2.69%
3,Cc1ccc2cccc(O)c2[n+]1[O-],63.1% (active)
4,CCOc1ccc(NC(=O)N2CCN(CC)CC2)cc1,-4.55%
5,COc1ccccc1Cn1c(=S)[nH]c2cc(C(=O)N3CCN(C)CC3)ccc2c1=O,-5.95%
6,O=C1c2cccnc2C(=O)N1Cc1cccs1,-2.26%
7,Cc1cccc(-n2c(C)nc3cc(C(=O)N4CCC5(CC4)OCCO5)ccc32)c1,3.01%
8,Cc1ccc(S(=O)(=O)Cn2nnnc2CN2CCN(Cc3ccc4c(c3)OCO4)CC2)cc1,1.61%
9,COc1ccc(N2CCN(C(=O)CSc3nnc4ncccn34)CC2)cc1,2.76%
10,CC(C)C1N=C2c3ccccc3N=C(SCC(=O)c3ccc(O)c(O)c3)N2C1=O (stereo not drawn),96.1% (active)
11,N#Cc1cccc(CSc2nnc(CCCO)n2-c2ccccc2)c1,-5.32%
12,CCCC(NS(=O)(=O)c1ccc(OC)cc1)C(=O)O (stereo not drawn),-5.87%
13,CCOC(=O)N1CCN(C(=O)c2cc3c(-c4ccc(Cl)cc4)nn(C)c3s2)CC1,-13.4%
14,Cc1cc(C)c2c(n1)nn1c(N3CCN(c4cccc(Cl)c4)CC3)cc(C)nc21,29.6%
15,Cc1c(C(=O)CN2CCOCC2)[nH]c2ccccc12,-6.56%
16,O=c1c2ccccc2[nH]c(=S)n1CCN1CCC(=C(c2ccc(F)cc2)c2ccc(F)cc2)CC1,53.2% (active)
17,Nc1ccc(-c2nnc(-c3ccc(-c4ccccc4)cc3)o2)cc1,80.5% (active)
18,CCOC(=O)Cc1csc(NC(=O)Nc2ccccc2)n1,-23.4%
19,Cc1ccc(C(=O)CSc2nnc(Cn3nnc4ccccc43)n2C)cc1,-1.04%
20,CCC(CC)C(=O)Nc1cc(C(=O)OC)cc(C(=O)OC)c1,-9.62%
21,Cc1ccc(Cn2nnc3c(=O)n(CC(=O)N4CCCCC4)cnc32)cc1,-6.24%
22,CC(=O)Oc1cccc(N2C(=O)CC(Nc3ccc(N4CCOCC4)cc3)C2=O)c1 (stereo not drawn),2.32%
23,O=C(O)CCC(=O)N(Cc1cccs1)Cc1cccs1,4.03%
24,CC1=C(C(N)=O)C(c2ccc3c(c2)OCO3)n2nc(-c3cccc(C)c3)nc2N1 (stereo not drawn),0.45%
25,CCn1c(=N)c(C(=O)NCCCOC)cc2c(=O)n3cccc(C)c3nc21,-13.1%

row,Structure (SMILES),inhibition
1,COCCNC(=S)c1ccc(OC)cc1,88.3% (active)
2,NC(=O)CSC1=Nc2ccccc2C2=NC(CCC(=O)NCc3ccc(F)cc3)C(=O)N12 (stereo not drawn),-6.32%
3,Cc1ccc2c(c1)N(CCCC(=O)NCc1cccnc1)C(=O)CO2,-14.5%
4,Cc1ccc(C(=O)NC2CCN(C(=O)N3CCOCC3)CC2)cc1,-0.08%
5,CCN(CC)S(=O)(=O)c1ccc2nc(CSc3nnnn3-c3ccc(O)cc3)[nH]c2c1,10.6%
6,CCOC(=O)c1c(C)c(C(=O)NCCc2ccc(S(N)(=O)=O)cc2)c(C)n1CC,-6.32%
7,CCN(CC)CCCNC(=O)c1cc(-c2cccc(Cl)c2)on1,-16%
8,CCN(CC)c1ccc2cc(C(=O)O)c(=O)oc2c1,-8.5%
9,CCSc1nc(=S)n(CC)c(C)c1C(C)=O,-6.33%
10,CCOC(=O)c1ccn(-c2nc(-c3ccco3)cc(C(F)(F)F)n2)n1,-4.86%
11,O=C(c1ccccc1)N1CCN(C(=O)N2CCCCC2)CC1,-10.1%
12,Cc1nnc(NC(=O)CCC(=O)N2CCC(C)CC2)s1,-0.8%
13,COC(=O)c1sc(=S)n(-c2ccccc2)c1N,88.6% (active)
14,Cc1ccc(C)n1-c1ccncc1,-2.45%
15,Cc1noc(C)c1CSc1nc2cc(S(=O)(=O)N3CCOCC3)ccc2o1,86.2% (active)
16,Cc1ccc(Cn2nnnc2CN2CCC(n3nnc4ccccc43)CC2)cc1,68.7% (active)
17,COc1ccc(CCNC(=O)c2ccc3c(c2)NC(=O)C(N2CCOCC2)S3)cc1OC (stereo not drawn),-10.7%
18,c1ccc2c(c1)OCC(CNc1ncnc3nc[nH]c13)O2 (stereo not drawn),-8.18%
19,C=C(C)Cn1c(N2CCN(CC)CC2)nc2c1c(=O)[nH]c(=O)n2C,10.6%
20,O=C(CN1C(=O)CCC1=O)Nc1ccc(S(=O)(=O)N2CCOCC2)cc1,-11.6%
21,c1ccc(CSc2nnc(-c3ccco3)n2Cc2ccccc2)cc1,-24.3%
22,CCOC(=O)c1ccccc1NC(=O)CC1Nc2ccccc2NC1=O (stereo not drawn),71.6% (active)
23,Cn1c(=O)[nH]c(=O)c2c1nc(Br)n2CCCCSc1nc2ccccc2o1,19.8%
24,c1ccc(-n2ncc3c2ncn2c(CSc4nc5ccccc5s4)nnc32)cc1,63.5% (active)
25,COc1ccccc1NC(=O)CN1CCN(S(=O)(=O)c2ccc(Br)cc2)CC1,-1.95%

row,Structure (SMILES),inhibition
1,c1coc(-c2nc3nc4ccccc4n3nc2-c2ccco2)c1,-3.81%
2,COc1ccc(Cl)cc1NC(=O)c1oc(C)nc1C,12.9%
3,COc1nc(OC)nc(N(C)CCO)n1,-8.92%
4,CCOC(=O)CSc1nnc(CNC(=O)c2cccs2)n1-c1ccccc1,-126%
5,O=C(Nc1nc(-c2ccncc2)cs1)C1COc2ccccc2O1 (stereo not drawn),83.8% (active)
6,COCC(=O)Nc1nnc(COc2ccccc2)s1,-3.37%
7,COc1ccc(C2C(C#N)=C(N)Oc3n[nH]c(C)c32)cc1CN1CCN(c2ccc(F)cc2)CC1 (stereo not drawn),-5.93%
8,COc1ccc(N2CCN(CCNC(=O)c3nnc(Cc4c(F)cccc4Cl)o3)CC2)cc1,4.44%
9,FC(F)(F)c1cc(-c2ccco2)nc(N2CCOCC2)n1,-9.98%
10,CCOc1cc(-c2noc(CCC(=O)N3CCOCC3)n2)ccc1OC,-9.69%
11,CCCc1nnc(NC(=O)CN2C(=O)c3ccccc3S2(=O)=O)s1,89.7% (active)
12,Cc1ccccc1NC(=O)Cc1nnc(SCC(=O)N2CCN(c3ccccc3)CC2)n1C,1.53%
13,O=c1cc(-c2ccccc2)nc(N2CCCCC2)[nH]1,-11.7%
14,CCN(CC)CCCN1C(=O)C(=O)/C(=C(/O)c2c(C)nc3ccccn23)C1c1ccc(C)o1 (stereo not drawn),-7.5%
15,CC(Sc1nncs1)C(=O)NCc1ccc2c(c1)OCO2 (stereo not drawn),-19.3%
16,Cc1nc2nc(COc3ccccc3)[nH]n2c(=O)c1C,-3.44%
17,Cc1cnc(NC(=O)CSc2nnc(-c3ccc(Cl)cc3Cl)n2N)s1,70.1% (active)
18,CCCc1nc2ccccc2c(=O)n1/N=C/c1ccc(O)c(O)c1,88.4% (active)
19,O=C1c2ccncc2C(=O)N1C1CCCCC1,-26.2%
20,COC(=O)c1cn(-c2ccccc2)nc1-c1cccnc1,-35.4%
21,CCOC(=O)c1sc(/N=C/Nc2nc(C)c(C(=O)OCC)s2)nc1C,66.5% (active)
22,Cc1cc(C)nc(NC2=NCC(=O)N2c2ccc(Cl)cc2)n1,4.35%
23,COC(=O)Nc1ccc(S(=O)(=O)N(C)CC(F)(F)C(F)F)cc1,-4.49%
